Assay outcomes: PubChem BioAssay, several laboratories
SKKanGAS inh = S. pyogenes SKKanGAS growth inhibitors in kanamycin, primary screen, streptokinase expression inhibitor project, SKKanGAS strain, BacTiter-Glo luminescence | inhibition, % at 7.5 µM | AID 1662, 2009 | hit rate 1.3% among 300,000 | 6 h;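 active = mean replicate score, as percent of positive control median, at least 50; inconclusive = mean below 50 but one replicate at or above 50; inactive = mean and every replicate below 50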;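 also: strain carries kanamycin resistance gene driven by streptokinase promoter and grows in 40 µg/ml kanamycin; loss of luminescence reflects streptokinase promoter inhibition or plain growth inhibition; 0% = median of DMSO wells and 100% = positive control at its reference dose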
Calb FLC = C. albicans growth inhibition with fluconazole, primary screen, CaCi-2 strain, Alamar Blue fluorescence | C. albicans CaCi-2 (fluconazole-resistant clinical isolate) + fluconazole, 48 h | growth inhibition, % (test concentration not listed) | hit rate 0.57% among 300,000;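 active = growth inhibition above about 58% in most replicates, limit read from the data, passing the limit was not always enough; inconclusive = exactly half the replicates above a set limit; inactive = most replicates below a set limit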;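 also: all wells also contain fluconazole at 8 µg/ml as a sub-toxic cotreatment; 0% = median of DMSO wells and 100% = median of geldanamycin control wells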
Beta apoptosis = inhibitors of cytokine-induced beta cell apoptosis, primary screen, luminescence; protection from apoptosis, % (test concentration not listed); hit rate 0.8% among 300,000; INS-1E cytokine-induced death, ATP luminescence, 48 h; percent of positive-control rescue, neutral wells zero;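 active = Every replicate reaches about 75%, or at least half do and their mean reaches it too, limit read from the data; inconclusive = At least half of replicates reach the limit but their mean does not; inactive = Under half of replicates reach the limit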;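 also: 0% = cytokine-treated negative control wells and 100% = positive control rescue; higher means more ATP so stronger rescue from cytokine killing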
Mdm2 MdmX PPI = inhibitors of human Mdm2-MdmX association, primary screen, cell-based, luminescence, split luciferase, SaOS-2, uHTS | inhibition, % at 8 µM | hit rate 3% among 330,000 | AID 485346, 2010 | SaOS-2 split-luciferase Mdm2/MdmX complementation | Protein Mdm4 (Homo sapiens) + E3 ubiquitin-protein ligase Mdm2 (Homo sapiens), …;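 active = inhibition of at least 50% at 8 µM in the primary screen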
Target sequence (O15151 whole entry, looked up): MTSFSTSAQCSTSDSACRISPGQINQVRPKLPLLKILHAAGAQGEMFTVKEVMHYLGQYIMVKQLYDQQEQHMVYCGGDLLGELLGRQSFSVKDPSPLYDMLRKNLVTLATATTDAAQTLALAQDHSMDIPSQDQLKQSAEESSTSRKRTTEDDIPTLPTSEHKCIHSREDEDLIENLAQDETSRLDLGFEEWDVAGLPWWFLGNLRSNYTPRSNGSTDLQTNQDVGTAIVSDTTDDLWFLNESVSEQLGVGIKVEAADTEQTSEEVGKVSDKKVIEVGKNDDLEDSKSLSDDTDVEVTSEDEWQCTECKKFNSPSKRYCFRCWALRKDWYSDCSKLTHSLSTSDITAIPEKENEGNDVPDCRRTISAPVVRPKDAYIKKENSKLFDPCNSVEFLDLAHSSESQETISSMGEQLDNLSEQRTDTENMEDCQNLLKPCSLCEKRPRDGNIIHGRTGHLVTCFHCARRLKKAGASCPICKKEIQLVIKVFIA
Target sequence (Q00987 whole entry, looked up): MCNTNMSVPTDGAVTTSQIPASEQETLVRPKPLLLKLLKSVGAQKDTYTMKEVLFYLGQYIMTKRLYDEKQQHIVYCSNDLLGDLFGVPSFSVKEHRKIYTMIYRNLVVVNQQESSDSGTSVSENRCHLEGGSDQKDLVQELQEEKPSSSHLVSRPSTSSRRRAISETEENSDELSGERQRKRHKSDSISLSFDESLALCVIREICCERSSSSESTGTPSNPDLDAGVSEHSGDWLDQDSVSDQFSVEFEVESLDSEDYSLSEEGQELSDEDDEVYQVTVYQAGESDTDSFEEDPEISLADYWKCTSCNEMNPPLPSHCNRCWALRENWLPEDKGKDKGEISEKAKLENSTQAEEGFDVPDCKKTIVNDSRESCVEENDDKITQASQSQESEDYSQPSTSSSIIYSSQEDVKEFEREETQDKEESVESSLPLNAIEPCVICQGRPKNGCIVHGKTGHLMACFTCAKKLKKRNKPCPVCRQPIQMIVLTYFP
MPTP inh = mitochondrial permeability transition pore inhibitors, primary screen, biochemical, isolated mouse mitochondria, absorbance | hit rate 1.4% among 360,000 | AID 602449, 2012 | Ca2+ swelling absorbance, 30 min | inhibition, % at 10 µM;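 active = inhibition of 50% or more, scaled per plate between neutral and stimulator controls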;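 also: 0% = DMSO wells given calcium and 100% = 1 mM EGTA wells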
CSC inhib = cancer stem cell viability inhibitors, primary screen, luminescence. hit rate 1.1% among 300,000. inhibition, % at 7.5 µM. cancer stem cell-like cells viability; in the data active = inhibition above about 75%; inconclusive = no clear call, values can overlap the other calls; tested in HMLE shEcad cells
Rh123 counter = fluorescence retest of MPTP screen hits in isolated mitochondria, single concentration; shares compounds with MPTP inh; membrane potential, Rhodamine 123 fluorescence; inhibition, % at 10 µM; hit rate 78% among 5,000; in the data active = inhibition above about 22%;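 also: 0% = DMSO vehicle and 100% = positive control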
MPTP abs DR = mitochondrial permeability transition pore inhibitors, dose response, biochemical, absorbance, uHTS hits | hit rate 58% among 780 | IC50, µM | AID 651561, 2012 | isolated mitochondria swelling | shares compounds with MPTP inh; in the data active = IC50 below about 20 µM
MPTP cs DR = fluorescent counter-screen in isolated mitochondria, dose response, counter-screen for MPTP inhibitor project, biochemical, fluorescence, uHTS hits; IC50, µM; shares compounds with MPTP inh; hit rate 49% among 780; isolated mitochondria counterscreen, fluorescence read-out; in the data active = IC50 below about 80 µM
Starred values were filed as active, the others as inactive; i = inactive; ? = inconclusive; nt = not tested or not shown. Rows were chosen to be rich in hits. Some 5.4% of all compounds tested hit in one or more screens of this group.

SMILES	SKKanGAS inh	Calb FLC	Beta apoptosis	Mdm2 MdmX PPI	MPTP inh	CSC inhib	Rh123 counter	others
O=C(c1cccc(S(=O)(=O)N2CCc3ccccc32)c1)N1CCc2ccccc2C1	nt	nt	3.7	34.3	1.5	nt	nt
CC12CCC(C(=O)NNc3ccc([N+](=O)[O-])cc3)(OC1=O)C2(C)C (configuration not stated)	-3.1	-9.0	2.6	15.7	4.2	-11.6	nt
CC1(C)C2CC[C@]3(C)C(CC=C4[C@@H]5C[C@@](C)(CO)[C@@H](O)C[C@]5(C(=O)O)CC[C@]43C)[C@@]2(C)CC[C@@H]1O (some centres not stated)	4.8	1.0	-4.3	-5.6	-1.4	-12.9	nt
CCOC(=O)c1oc2ccc(Br)cc2c1NC(=O)CN1CCN(C)CC1	nt	nt	-4.1	16.6	69.4*	1.5	-5.9
COc1cccc(NC(=S)NC(Cc2ccccc2)c2ccccc2)c1 (configuration not stated)	nt	nt	nt	nt	57.1*	nt	89.7*
CC(C)CCN(C(=S)Nc1cccc(C(F)(F)F)c1)C(C)c1ccccn1 (configuration not stated)	4.5	5.6	-0.7	20.7	63.1*	23.6	74.5*
O=C(Nc1ccc(OC(F)F)c(Cl)c1)c1cccc(OC(F)F)c1	-0.6	-4.4	3.4	25.4	97.0*	31.8	94.8*
N#C/C(=C(/O)COc1ccc(Cl)cc1)c1nc2ccccc2s1	89.9*	93.7*	13.0	29.6	107.1*	98.9*	90.3*
N#Cc1ccc(NC(=O)NN2CCCCCC2)cc1	nt	nt	nt	nt	101.5*	nt	86.6*
CCCSc1nnc(NC(=O)c2sc3nc(-c4cccs4)ccc3c2N)s1	24.3	9.3	-1.8	-7.5	75.7*	41.1	32.3*
Cc1cccc(C)c1NC(=O)c1cc(S(=O)(=O)N2CCc3ccccc32)cn1C	1.2	-15.1	1.8	23.7	-1.0	-7.7	nt
O=C1c2ccccc2C(=O)N1c1ccc(Cc2ccncc2)cc1	2.7	5.8	-3.6	9.0	54.0*	-7.5	15.6	MPTP abs DR=i;MPTP cs DR=27.2*
Cc1cc(C(=O)NNC(=O)Nc2cccc(C(F)(F)F)c2)no1	0.4	-10.3	-1.5	22.2	-0.6	-3.9	nt
Clc1ccc(CONc2ncnc3nonc23)c(Cl)c1	nt	76.0*	9.5	-38.3	56.0*	25.2	95.8*
OCCCCc1nccc2c1[nH]c1ccccc12	-5.0	-4.0	-1.0	-2.9	1.0	-11.0	nt
O=C(Nc1nc(-c2ccccc2)cs1)c1ccc(Br)o1	17.3	-4.6	2.4	-33.2	81.5*	20.3	20.6*
CCOC(=O)NCCOC(=O)Nc1ccc(Cl)cc1	-3.3	-6.1	-8.6	10.9	-1.7	4.4	nt
Cc1cc(C)n(CCNS(=O)(=O)c2ccc(C)c(C)c2)n1	-0.8	1.2	0.4	16.3	0.3	2.8	nt
CCn1c(=O)c2c(nc3n2CCCN3c2cccc(C)c2)n(C)c1=O	7.6	-7.8	-4.0	-11.6	1.2	-5.9	nt
NC1=NC[C@@H](Cc2ccc(O)cc2)N1CCCCC1CCCCC1	9.4	-33.7	57.0	41.4	59.8*	22.7	4.8	MPTP abs DR=9.62*;MPTP cs DR=24.4*
O=C(O)c1cc(S(=O)(=O)N2CCCCC2)ccc1F	5.4	-2.1	-1.4	10.1	-2.0	3.6	nt
N#Cc1ccc(NC(=O)N2CCC(c3nc4c(nnn4Cc4cccc(Cl)c4)c(=O)[nH]3)CC2)cc1	17.0	4.9	-13.3	6.6	55.6*	-2.0	28.1*
COc1cccc(OCc2cc(C(=O)N3CCN(C)C(c4ccccc4)C3)no2)c1 (configuration not stated)	-1.5	13.3	2.1	-51.7	-0.5	3.6	nt
O=C(N/N=C/c1ccc2c(c1)OCO2)c1ccc2c(c1)OCCO2	0.1	-5.9	5.6	-50.7	-0.6	62.1	nt
CN(C(=O)COC(=O)CNC(=O)C1CCCCC1)c1ccccc1	nt	nt	-6.5	-16.8	-0.1	-12.3	nt
SMILES	SKKanGAS inh	Calb FLC	Beta apoptosis	Mdm2 MdmX PPI	MPTP inh	CSC inhib	Rh123 counter	others
COc1ccc2c(c1)CC(C1(O)C(=O)N(C)c3ccccc31)C2=O (configuration not stated)	6.3	?	-11.4	28.1	-1.5	-11.6	nt
O=C(Nc1ccccc1Br)C1CCC(=O)N1Cc1ccccc1Cl (configuration not stated)	-4.2	?	-2.9	-11.6	65.5*	13.6	78.0*
Cc1ccc(NC(=O)C(C)c2ccc([N+](=O)[O-])cc2)cc1Cl (configuration not stated)	-5.6	-57.5	4.6	-6.0	79.9*	15.9	87.0*
CC1=NN(c2ccccc2)C(=O)/C1=C/c1cc2cc(C)ccc2nc1N1CCCCC1	2.5	-1.5	nt	-74.0	nt	61.4	nt
CCCSc1nnc(NC(=O)Nc2ccc(C)cc2)s1	5.6	8.2	-3.4	43.3	59.9*	11.0	75.2*
O=C1Nc2ccccc2C(O)(C(=O)NCc2ccco2)N1c1ccc(Cl)cc1 (configuration not stated)	-1.7	-0.3	-0.3	-55.0	89.7*	1.3	86.9*
N#Cc1c(-c2cccs2)nc(SCc2ccc(Cl)cc2)[nH]c1=O	-1.9	39.0	nt	20.9	95.9*	nt	71.3*
COc1cc(NC(=O)c2ccc([N+](=O)[O-])cc2)c(OC)cc1NC(=O)CC(C)C	-1.3	7.9	-7.4	-5.1	-1.6	-17.5	nt
C[C@@H]1CN([C@H](C)CO)C(=O)CCCn2nncc2CO[C@H]1CN(C)Cc1cccnc1	nt	nt	nt	nt	-1.0	nt	nt
CC(CN1CCN(CCOCCO)CC1)CN1c2ccccc2Sc2ccc(Cl)cc21 (configuration not stated)	nt	nt	nt	nt	-1.5	nt	nt
Cc1ccccc1OCCCCc1c(C)n[nH]c1C	94.5*	5.9	49.4	22.1	100.6*	5.2	97.9*
Clc1ccc2[nH]cc(-c3nnnn3-c3ccc4ccccc4c3)c2c1	36.9	9.2	30.7	31.1	83.7*	14.6	77.4*
CCOc1ccc(S(=O)(=O)NCc2cccnc2)cc1NC(=O)c1ccccc1	nt	nt	nt	nt	0.1	nt	nt
COc1ccc(OCCOC(=O)c2[nH]c(C)c(C(C)=O)c2C)cc1	-16.9	7.5	20.8	12.7	56.3*	10.2	30.7*
Cc1ccc2c(c1)N(CC(=O)NC1CCCC1)C(=O)c1cccnc1O2	11.3	1.1	-4.9	4.8	0.0	-7.1	nt
